Screening data deposited in PubChem BioAssay by National Center for Advancing Translational Sciences (NCATS).
HT1080-NT tox – qHTS for induction of synthetic lethality in tumor cells producing 2HG: qHTS for the HT-1080-NT fibrosarcoma cell line. HT-1080-NT fibrosarcoma viability, CellTiter-Glo ATP luminescence, 48 h. Potency, µM (doses to about 46.1 µM), for inactives: at the highest dose activity, negative = less viability, usual class: cytotoxic. hit rate 1.6% among 360,000. AID 686970, 2013;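 note: NT is the 2HG producing partner of a matched IDH1 knockdown line; potency is the fitted concentration of half-maximal effect; 0% = DMSO-treated cells and -100% = media-only wells without cells; nearly all actives have a fitted effect of over 55% in size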
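Compounds were tested in concentration-response format on HT-1080-NT cells for 48 hours at 37 degrees C. Cell viability came from CellTiter-Glo luminescence; curves were classified by r2, response magnitude and activity.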
uPA generation – qHTS for Inhibitors of Cell Surface uPA Generation. cell surface uPA generation assay, qHTS. hit rate 0.31% among 330,000. AID 540303, 2011. Potency, µM (highest dose often 38.3 µM), for the others: at the top dose activity change, negative = inhibition, usual class: inhibitors; active = well fitted inhibition curve with a large enough effect; inconclusive = small, poorly fitted or top-dose-only effect; inactive = no such curve, though single readings can be large or run the other way; tested in mouse RAW 264.7 cells; note: potency is the fitted concentration of half-maximal effect; nearly all actives have a fitted effect of over 55% in size
TDP1 cell CPT – qHTS for Inhibitors of human tyrosyl-DNA phosphodiesterase 1 (TDP1): qHTS in cells in presence of CPT; chicken DT40 Tdp1-/-;hTDP1 cells + 20 nM CPT, ATP luminescence, 48 h; AID 686979, 2013; hit rate 12% among 420,000; Potency, µM (titrated, usually from 46.2 µM), inactives show top-dose activity change, negative = growth inhibition, actives largely listed as inhibitors; note: potency is the fitted concentration of half-maximal effect; nearly all actives have a fitted effect of over 55% in size
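Chicken DT40 Tdp1-/- cells stably complemented with human TDP1 were seeded at 400 cells/well in medium containing 20 nM camptothecin, exposed to pin-transferred compounds, and grown at 37 °C for at least 48 hr. Viability was read as ATP luminescence.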
DT40 TDP1 no CPT – qHTS for Inhibitors of human tyrosyl-DNA phosphodiesterase 1 (TDP1): qHTS in cells in absence of CPT; DT40 Tdp1-/- hTDP1 cells, no CPT, ATP luminescence, 48 h; Potency, µM (doses to about 46.2 µM), for inactives: at the top dose activity change, negative = growth inhibition, hits mostly inhibitors; hit rate 15% among 420,000; note: potency is the fitted concentration of half-maximal effect; nearly all actives have a fitted effect of over 55% in size
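Readout: luminescence from CellTiter-Glo after 30 min in the dark at RT. Cells: DT40 Tdp1-/- with stable hTDP1, 400/well. Exposure: compounds alone, ≥48 hr, 37 °C.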
HT1080 IDH1KD tx – qHTS for induction of synthetic lethality in tumor cells producing 2HG: qHTS for the HT-1080-IDH1KD cell line; HT-1080 IDH1 knockdown viability, ATP luminescence, 48 h; Potency, µM (titrated, usually from 46.1 µM), inactives show top-dose activity, negative = toxicity, hits mostly cytotoxic; hit rate 2% among 360,000;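 note: potency is the fitted concentration of half-maximal effect; 0% = DMSO wells and -100% = cell-free medium wells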
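After a 2 h attachment period, IDH1KD HT-1080 cells took pin-transferred compound for 48 h at 37 °C; ATP-based luminescence after 10 min room-temperature reagent incubation reported viability.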
IL1B secr inh – qHTS for Inhibitors of Inflammasome Signaling: IL-1-beta AlphaLISA Primary Screen; activity change, % at 57.5 µM; hit rate 4.7% among 360,000; AID 743279, 2014; THP-1 LPS/ATP IL-1B secretion, AlphaLISA, 16 h; hits give low values; in the data active = activity change below about -50%; inconclusive = mostly about -30% to -49%
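THP-1 cells pretreated 1 hr with compounds (up to 57.5 uM final), then stimulated with LPS (250 ng/mL final) plus ATP (1.25 mM final); secreted IL-1B measured by AlphaLISA after 16 hr, decreased signal indicating inhibition.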
Active calls of the source: *; ? = inconclusive; nt = no result given; [ ] = dose if it differs, or a comment. The list is not random: actives were taken first. Their share in the collection is about 19%. Unless noted, calls come from the whole dose curve; as a rule, active = well fitted curve in the direction sought with a large enough effect; inconclusive = small, poorly fitted or top-dose-only effect, or another doubt; inactive = no such curve, though single readings can be large; an effect the other way counts as inactive or inconclusive. Unless noted, % is set by controls: 0 for no effect and ±100 for the full control effect.

SMILES	HT1080-NT tox	uPA generation	TDP1 cell CPT	DT40 TDP1 no CPT	HT1080 IDH1KD tx	IL1B secr inh
CC(O)(c1cccnc1)c1nc(-c2cccc(F)c2)cs1 (stereo not drawn)	-2%	nt	?	-27%	-13%	20
O=C(NCc1cc2ccccc2[nH]1)C1CCC(=O)N(CCCN2CCCC2=O)C1 (stereo not drawn)	0%	-5%	-20%	14%	0%	29
COc1cccc(N2CCN(C(=O)c3cnn(-c4ccc(C)cc4C)c3C3CCN(C(=O)OC(C)(C)C)CC3)CC2)c1	nt	nt	?	21µM*	nt	nt
C/C(=N\NC(=O)c1cc(-c2cccc([N+](=O)[O-])c2)n[nH]1)c1ccccc1O	?	-4%	?	?	23µM*	45
CC(C)c1ccc(C(=O)C[N+]2(C)CCOCC2)cc1	nt	nt	-10%	-18%	nt	nt
CC(C)C(N)c1csc(NC(=O)Nc2ccccc2C(C)(C)C)n1 (stereo not drawn)	?	nt	18µM*	?	?	-60*
CCCCNC(=O)C1CC(c2cccc(F)c2)=NO1 (stereo not drawn)	14%	8%	-12%	-15%	9%	1
CCc1ccc(-c2nn(-c3ccc(OC)cc3)c3c2cnc2ccc(OC)cc23)cc1	nt	nt	?	6.5µM*	nt	nt
CCC1CN(C(=O)N2CCC(C(=O)NCCc3ccc(OC)cc3OC)CC2)c2ccccc2O1 (stereo not drawn)	10%	-15%	26µM*	?	-9%	?
CC(=O)Nc1ccc2c(c1)Cc1ccc(Cl)cc1-2	-10%	-4%	-12%	-7%	-17%	5
COc1ccccc1C1C2=C(CC(C)(C)CC2=O)N(CC(=O)O)C2=C1C(=O)CC(C)(C)C2	4%	-8%	2%	11%	2%	0
CCOc1ccc(-c2cc(CCCC(=O)NCc3cccnc3)no2)cc1	-17%	?	23µM*	21µM*	-12%	0
Cc1cc(C)cc(C(=O)N2CC(=O)Nc3ccccc32)c1	1.2µM*	-14%	0.92µM*	0.58µM*	0.52µM*	21
Cc1ccc(NC(=O)CNc2ccc(OC(C)C)cc2)cc1	3%	1%	?	23µM*	12%	-18
CCC(C)(C)NC(=O)CN(Cc1ccccc1Cl)C(=O)CCC(=O)Nc1cc(C)ccn1	-15%	2%	-2%	-14%	-12%	-23
CC1CCN(c2ccccc2NC(=O)c2ccc(N3CCOCC3)c([N+](=O)[O-])c2)CC1	3%	1%	1%	-6%	7%	1
COc1ccccc1N(C)S(=O)(=O)c1ccc(Cl)c(C(=O)Nc2cccc(C)n2)c1	-13%	5%	18µM*	16µM*	-11%	-24
COc1ccc(C2=C(C)C(=NCCCN3CCN(c4cc(Cl)ccc4C)CC3)NS2(=O)=O)cc1	nt	nt	6.5µM*	8.2µM*	nt	nt
Cc1ccc(N2CC(C(=O)N3CCC(C(=O)Nc4ccc(Br)cc4)CC3)CC2=O)cc1 (stereo not drawn)	-3%	-4%	?	?	?	-61*
C[C@H](NC(=O)[C@@H]1CCCN1C(=O)[C@@H]1CCCN1C(=O)c1cccc(Cl)c1)c1ccccc1	6%	nt	?	-27%	14%	6
O=C(Nc1noc2ccccc12)c1ccc(F)cc1	nt	nt	-4%	-19%	nt	nt
Cc1nc2ccc(-c3nc4ccc(N)cc4[nH]3)cc2[nH]1	7%	-6%	2.9µM*	4.1µM*	5%	0
COc1cc(C(C)=O)ccc1COc1ccc(C(=O)OCC(=O)NC2CCS(=O)(=O)C2)cc1OC (stereo not drawn)	?	-5%	?	21µM*	21%	9
c1ccc(COc2ccc(OCCCCN3CCCC3)cc2)cc1	-1%	-6%	?	23µM*	-15%	-7
CCOC(=O)c1c(Nc2cc(C)cc(C)c2)nnc(-c2ccccc2)c1-c1ccccc1	nt	nt	12µM*	15µM*	nt	nt
SMILES	HT1080-NT tox	uPA generation	TDP1 cell CPT	DT40 TDP1 no CPT	HT1080 IDH1KD tx	IL1B secr inh
COc1cc(OC)c(NC(=O)CSc2nc3ccncc3[nH]2)cc1Cl	nt	nt	6.5µM*	5.2µM*	nt	nt
CCn1c2ccccc2c2nnc(SCC(=O)c3ccccc3)nc21	7%	1%	?	?	3%	-7
O=C(O)CSc1c(-c2ccccc2)c2cc(Cl)ccc2[nH]c1=O	-1%	0%	-4%	-4%	-1%	10
COc1ccc(-c2nc(/C=C3\C(C)=Nc4ccccc43)c(O)o2)cc1	-2%	-6%	6.5µM*	12µM*	14%	36
CCC1CN(C(=O)N2CCC(C(=O)NCc3ccccc3F)CC2)c2ccccc2O1 (stereo not drawn)	nt	nt	?	15µM*	nt	nt
CCC(=O)N/C(=N\OCc1ccc(F)cc1)c1nonc1NC(=O)CC	-5%	4%	-12%	-13%	-3%	24
CCc1sc(C(=O)Nc2ccc(N3CCOCC3)cc2)cc1C	?	-4%	21µM*	?	?	-64*
Cc1cc(C)n(-c2ccc(C(=O)Nc3ccc(N4CCOCC4)cc3)cc2)n1	14%	2%	3%	-3%	12%	-18
C[C@@H]1O[C@@H](O[C@@H]2[C@@H](O)[C@H](OCCc3ccc(O)c(O)c3)O[C@H](CO)[C@H]2OC(=O)/C=C/c2ccc(O)c(O)c2)[C@H](O)[C@H](O)[C@H]1O	12%	-5%	-14%	-1%	5%	3
O=C(Nc1cccc(NC(=O)c2cccc(F)c2)n1)c1cccc(F)c1	-18%	-2%	?	21µM*	0%	0
CCOC(=O)C1(C)CCCN(C(=O)c2cccnc2)C1 (stereo not drawn)	6%	nt	-16%	17%	9%	2
CCOc1ccc(-c2nnc(SCC(=O)NCCC(C)C)nc2-c2ccc(OCC)c(OC)c2)cc1OC	nt	nt	15µM*	?	nt	nt
